# Source: ChEMBL document CHEMBL3988442, “University of Dundee, Small-Polar-MMV Screening Library” (2021)
# In all, about 53,000 compounds went through this assay and about 900 (1.7%) showed an effect of 50% or more. Shown is part of a subset that was picked to be rich in strong results.
# System: Mycobacterium tuberculosis
# Assay: Cornell - Phenotypic assay to identify agents that inhibit growth of Mycobacterium tuberculosis
# Format: functional
# Design: scale not given: direction of the effect not stated beside the values
# Conditions: 10 mM as filed; unlikely as a test dose
row,Structure (SMILES),Percent Effect [%]
1,COCCC1(CNC(=O)Nc2ccc(-n3ccnn3)cc2)CCC1,75.09
2,Cc1nc(CN2CCC3(C2)CN(C(=O)c2ccc[nH]2)C3)cs1,9.497
3,CNC(=O)COc1ccc(CNCc2c(C)nn(C)c2N(C)C)cc1,-6.953
4,COc1cc(NCc2ccncc2)c(-c2nn[nH]n2)cc1OC,96.19
5,Cc1ccc(C(=O)N2CCSCC2)cc1NC(=O)NCCO,4.458
6,CC(C)c1cc(CN(C)C(=O)CN2CCNC2=O)no1,-1.518
7,CCOc1ccnc(N2CCN(C(=O)c3cccnc3)CC2)n1,-18.66
8,CCCN(CCO)S(=O)(=O)c1ccc2[nH]c(=O)[nH]c2c1,11.31
9,COc1ccc(CNCCc2ccn(-c3ccccc3)n2)cc1O,107.6
10,COc1ccccc1C(O)CNCc1c(C(C)C)nn(C)c1N(C)C (centres undefined),50.62
11,CN(Cc1cccnc1)[C@@H]1CN(c2ccccn2)[C@@H]2CCCO[C@H]12,3.977
12,Cc1nc[nH]c1CN1CCCN(c2nc3ccccc3s2)CC1,3.174
13,CC(CS(C)(=O)=O)N(C)C(=O)NCCCc1ccc(Cl)cc1 (centres undefined),12.33
14,COc1cccc(NC(=O)c2nc3ccccc3n(C)c2=O)c1,19.08
15,CC(C)C[C@@H]1N[C@H](C(=O)NC(C)C)Cc2c[nH]c3cccc1c23,22.96
16,COc1c(CC2CC(C(=O)O)=NO2)c(Br)c2c(c1OC)OCO2 (centres undefined),14.91
17,CSCC[C@H](NC(C)=O)c1nc(Cc2ccccc2)n[nH]1,-11.93
18,Cc1nc2sccn2c1CNC1(c2ccccc2F)CCCC1.O=C(O)CC(O)(CC(=O)O)C(=O)O,21.81
19,O=c1[nH]c2c(-c3ccccn3)nsc2c(=O)n1CC1CCCO1 (centres undefined),-0.9245
20,CCc1cnc(N2CC[C@H]3[C@@H]2CCC(=O)N3c2ccccc2)nc1.O=C(O)C(F)(F)F,-28.43
21,Fc1cccc(CN2CCC(c3noc(-c4ccncc4)n3)CC2)c1F,8.868
22,Cn1cccc1C(O)CNC(=O)c1ccc2nsnc2c1 (centres undefined),20.08
23,CCn1ncc2c1CCCC2NCc1cccc2c1OCO2 (centres undefined),-8.826
24,CN(CC(=O)Nc1cccc(F)c1)Cc1nc(N)nc(N(C)C)n1,30.17
25,CCCn1cc(-c2ccnc(NC3CCCc4ccccc43)n2)c(C)n1 (centres undefined),106.6
26,CC(=O)N1CCC[C@@H](NCc2ccc(F)cc2)[C@@H]1c1ccc(C)s1,1.669

row,Structure (SMILES),Percent Effect [%]
1,Cc1ccc(NC2CCN(C(=O)CCc3ccco3)CC2)nn1,9.645
2,CSCCC1c2nc[nH]c2CCN1Cc1ccccc1C(F)(F)F (centres undefined),2.921
3,COc1nn(C)c2c1CCCN(C(=O)c1cc[nH]n1)C2,12.29
4,CS(=O)(=O)c1ccc(NCC2CCCO2)c(S(C)(=O)=O)c1 (centres undefined),-21.42
5,CCc1ccc(O)c(C(=O)N2CCN(CC(=O)N(CC)CC)CC2)c1,-14.81
6,CCn1nnc(NCc2cc(Br)cc(Br)c2OC)n1,31.18
7,COc1ccc(N2CCC(NC(=O)c3sccc3C)CC2)cc1,-7.923
8,CCNc1cc2c(nn1)CCN(C(=O)C1Cc3ccccc3S1)C2 (centres undefined),12.56
9,Cc1cc(NC(=O)CN2CCN(c3nccs3)C(C)C2)on1 (centres undefined),22.95
10,N#Cc1ncn(CCC(=O)Nc2ccccc2F)n1,26.46
11,COc1cc(N2CCC3(CCN(Cc4csc(C)n4)C3)CC2)ncn1.O=C(O)C(F)(F)F,24.59
12,Cc1ccc(NC(=O)N2CCN(Cc3ccccn3)CC2)cc1Cl,-19.48
13,O=C(NCc1ccccc1)N1CCC(Oc2ncccc2Br)CC1,-14.28
14,CCn1ncc(CN2CCC(c3ncc(Cl)cc3S(C)(=O)=O)CC2)c1C,50.49
15,Cc1ccc(CN2CC[C@H]3OCC[C@@H](c4nc(C)no4)[C@H]3C2)cc1,12.84
16,Cc1nccc(C2CN(Cc3ccc(-c4ccccc4C(=O)O)o3)C2)n1,19.38
17,CS(=O)(=O)N1CCCCCC1c1cc(-c2ccc(F)cc2)no1 (centres undefined),7
18,O=C(O)C(F)(F)F.O=C([C@@H]1CCO[C@@H]2CCN(Cc3ccsc3)C[C@@H]21)N1CCCC1,13.31
19,Fc1cccc(Nc2nc(N3CCCC3)nc3c2CNCC3)c1,102.5
20,CC(C)N(C)S(=O)(=O)N(Cc1cccs1)Cc1cccs1,53.57
21,COc1cccc(Cn2ncnc2CCSC)c1,21.64
22,Cc1cc2nccc(C3CCCN(C(=O)c4ccccc4F)C3)n2n1 (centres undefined),8.36
23,CC(OCC1CC1)C(=O)Nc1ccn(Cc2ccccc2)n1 (centres undefined),-1.057
24,Cc1cc(CN2CCN(S(=O)(=O)c3c(C)c(Cl)cc(C)c3Cl)CC2)on1,15.46
25,CN1CCC(Nc2ccc(Cl)cc2OCC(F)(F)F)C1=O (centres undefined),4.127
26,CC(=O)N1CCCC1c1nc(C)c2c(n1)N(Cc1ccccn1)CCC2 (centres undefined),-10.82

row,Structure (SMILES),Percent Effect [%]
1,CCCC(=O)N(CCCN1CCOCC1)c1nc2c(Cl)cccc2s1.Cl,9.811
2,Cc1nc(CCNC(=O)NC(C)c2ccc3c(c2)OCCO3)cs1 (centres undefined),-7.5
3,NS(=O)(=O)NCc1cc(-c2ccco2)n(CC(F)(F)F)n1,5.494
4,O=C(O)C(F)(F)F.O=C1COC2(CCN(Cc3cccs3)CC2)CN1c1cncnc1,13.06
5,NC(=O)NC(=O)CNC1(c2ccc(Cl)cc2)CCCC1,4.44
6,Cc1nn(C(C)C)c2cnn(CC(=O)N3CCSCC3)c12,-7.998
7,CCOCC(=O)Nc1ccc(N2CCSCC2)cc1C,35.44
8,CCc1cc(N(C)Cc2ccncn2)n2nc(C)c(C)c2n1,59.71
9,COCCN1CCCC(c2ncc(C(=O)N3CCOCC3)c(C)n2)C1 (centres undefined),-5.414
10,CN(C)CC1(O)CCN(C(=O)Cc2ccc3c(c2)CCC3)C1 (centres undefined),59.81
11,CC(=O)N1CCCC(c2ccnc(N(C)C)n2)C1 (centres undefined),-19.51
12,Cn1nc2c(cc1=O)CN(CCc1nc3ccccc3c(=O)[nH]1)CC2,8.475
13,CN(C)CCn1c2c(ccc1=O)CC(NC(=O)c1ccsc1)CC2.O=C(O)C(F)(F)F (centres undefined),-27.73
14,O=C(c1cncs1)N1CCC(c2cnccn2)CC1,7.442
15,COc1ccc(Cl)cc1CCNC(=O)NCc1ncnn1C,19.31
16,O=C(NCc1ccc(OCC2CC2)nc1)C1COc2ccccc2O1 (centres undefined),16.73
17,CC(C)CN1CCC(c2nc3ccc(NC(C)C)cn3n2)CC1.O=C(O)C(F)(F)F.O=C(O)C(F)(F)F,2.767
18,COCc1nc2cc(NCc3ncc[nH]3)ccc2o1,107.7
19,CC1=C(C(=O)N2CCOC(Cc3cccc(C(F)(F)F)c3)C2)OCCO1 (centres undefined),22.58
20,O=C1[C@H]2CCCC[C@H]2C(=O)N1c1cnn(Cc2cccc(F)c2)c1,24.19
21,Cc1nn(-c2ccc(F)cc2)c2[nH]nc(N)c12,67.22
22,Cc1ccc(CN2CCN(CC3CC3)[C@@H]3CS(=O)(=O)C[C@@H]32)cc1C,21.5
23,CCOCCN(C)C(c1cccnc1)c1ccc(F)cc1F (centres undefined),14
24,Cc1cc(NC(=O)C2CCN(c3nnc(C)c(C)c3C#N)CC2)no1,-12.4
25,CC(C)Oc1ncnc2c1CCN(Cc1ccco1)CC2.O=C(O)C(F)(F)F,21.95
26,CS(=O)(=O)N1CCCCC1c1ccc(Nc2cnccn2)nc1 (centres undefined),21.12

row,Structure (SMILES),Percent Effect [%]
1,CC(C)(C)C(=O)Nc1ccc(Oc2ccsc2C(=O)O)cc1,16.22
2,COc1c(C)cc(C(C(=O)O)N(C)Cc2ccn[nH]2)cc1C (centres undefined),14.99
3,CCOCC(=O)Nc1cc(-c2cccc(F)c2F)n[nH]1,57.77
4,Cc1cc(C)n(-c2nc(NCCCO)c3c4c(sc3n2)CCCC4)n1,82.78
5,Cc1cn2c(n1)CCC(NC(=O)CCOc1ccccc1F)C2 (centres undefined),-34.23
6,CC(C)c1nc2oc(C(=O)N3CCOCC3)c(N)c2c2c1CCCC2,5.641
7,O=C(CSC1CCCC1)N1CCN(c2ccc(-n3cncn3)nn2)CC1,-7.169
8,COc1cccc(CN2CCCCCC2c2cccs2)c1O (centres undefined),38.44
9,CCc1cn[nH]c1C1CCN(c2cc(C)c3ccc(OC)cc3n2)CC1,2.528
10,O=C(c1cc(-c2ccn(CC3CC3)n2)n2ccccc12)N1CCOCC1,96.99
11,Cc1nc(CN2CCC(N(C)Cc3nnc(C4CC4)n3C)C2)cs1 (centres undefined),55.81
12,Cc1ccc(NC(=O)Cn2cc(I)cn2)cc1,2.116
13,O=C(NCCS(=O)(=O)N1CCN(c2ncccn2)CC1)C1CC1,-28.73
14,Cc1c(CN2CCOCC2)c(O)n(CCc2ccccc2)c(=O)c1C#N,66.79
15,CCCc1ccc(C(C)Nc2ncnc3c2CCNC3)cc1 (centres undefined),32.1
16,Cc1cc(C(N)=O)ccc1NC(=O)c1nc(N2CCCC2)ncc1Cl,105.8
17,O=C(c1cc(C2CC2)[nH]n1)N1CCN(Cc2ccsc2)CC1,6.464
18,CSc1nsc(SCC(=O)c2cc3c(cc2Cl)NC(=O)C3)n1,71.22
19,COc1cccc(-c2nc(CNC(C)Cn3cccn3)cs2)c1 (centres undefined),32.64
20,Cc1cccc(NS(=O)(=O)c2cnn(C)c2)c1C#N,-1.344
21,O=C1NC[C@]2(CC[C@@H](C(=O)N3CCCC(O)C3)CC2)Oc2ccccc21 (some centres undefined),-1.738
22,c1cnc(N2CCC(c3csc(Nc4cnccn4)n3)CC2)nc1,78.58
23,O=C(NCCc1ccccn1)c1[nH]nc2c1CCCC2,20.26
24,OCc1ccc(Cl)c(NCc2cccnc2)c1,-14.09
25,COc1cccc(C(=O)N2C[C@@H](c3ccccc3)[C@@H]3NCCCC[C@@H]32)c1,4.696
26,O=C(NCCC(O)c1ccoc1)Nc1cccs1 (centres undefined),106.1
